Experimental data from PubChem BioAssay AID1903 (Southern Research Specialized Biocontainment Screening …, 2009).
Out of some 310,000 compounds screened, about 1,200 (0.39%) were called active. Only a sample is shown. Measured potencies and affinities stand elsewhere. Unmarked numbers belong to inactive results. How the calls were made is not given here.

These compounds were tested against Large T antigen (Simian virus 40) (UniProt P03070) (assay: TAg ATPase/helicase activity blockers – biochemical (AID 1903)). Details: SV40 large T antigen ATPase/helicase inhibition assay; at 20 µM; stronger effect = higher value.
Chain of Large T antigen (Simian virus 40) (P03070 whole entry, looked up): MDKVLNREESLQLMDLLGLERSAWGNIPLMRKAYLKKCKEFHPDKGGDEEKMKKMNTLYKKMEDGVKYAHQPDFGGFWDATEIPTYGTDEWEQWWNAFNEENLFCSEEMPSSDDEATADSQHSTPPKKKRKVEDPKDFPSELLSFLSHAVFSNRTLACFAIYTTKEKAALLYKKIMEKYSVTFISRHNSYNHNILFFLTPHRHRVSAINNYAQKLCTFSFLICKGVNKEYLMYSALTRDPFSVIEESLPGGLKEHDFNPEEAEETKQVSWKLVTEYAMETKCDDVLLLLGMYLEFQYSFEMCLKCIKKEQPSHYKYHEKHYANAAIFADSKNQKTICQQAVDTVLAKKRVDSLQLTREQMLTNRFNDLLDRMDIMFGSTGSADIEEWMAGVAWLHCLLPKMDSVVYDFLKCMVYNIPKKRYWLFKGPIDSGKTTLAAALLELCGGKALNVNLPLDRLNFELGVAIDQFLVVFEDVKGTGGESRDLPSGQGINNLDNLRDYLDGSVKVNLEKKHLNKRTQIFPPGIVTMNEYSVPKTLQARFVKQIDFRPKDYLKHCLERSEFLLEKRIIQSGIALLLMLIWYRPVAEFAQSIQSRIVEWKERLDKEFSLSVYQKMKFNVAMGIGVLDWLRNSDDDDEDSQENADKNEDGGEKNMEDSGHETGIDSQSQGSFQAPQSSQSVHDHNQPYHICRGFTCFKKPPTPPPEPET

SMILES	inhibition [%]
O=C(O)c1cnc(-c2ccccc2)nc1Sc1ccc(Cl)cc1	12.4
CCOc1ccc(C(c2nnnn2C(C)(C)C)N2CCN(C(=O)c3ccco3)CC2)cc1 (centres undefined)	4.34
CC(NS(=O)(=O)c1ccc(F)cc1)C(c1cccs1)N1CCOCC1 (centres undefined)	-5.54
COC(=O)c1ccccc1NC(=O)CCCCCn1nnc2ccccc2c1=O	26.9
COc1cccc(CN(C)CC(=O)NCc2ccc(F)cc2)c1OC	-3.04
CC(=O)Oc1ccc(-c2cccc(C(=O)Oc3ccccc3)c2)cc1	-7.54
CCN(CC)S(=O)(=O)c1ccc(NC(=O)COC(=O)CCc2cc(OC)c(OC)c(OC)c2)cc1	0.42
O=[N+]([O-])c1ccccc1NCCOc1ccccc1	5.2
COC(=O)c1ccccc1NC(=O)C/C(C)=N/NC(=O)CC#N	6.52
CC(C)C[C@H](NC(=O)Nc1cccc(Cl)c1)C(=O)O	10.3
O=C(CN1CCOCC1)Nc1ccccc1Cl	8.91
NC(N)=N/N=C/c1cc([N+](=O)[O-])ccc1O	9.25
NC(=O)N/N=C/c1ccc(-c2ccc([N+](=O)[O-])cc2)o1	12.1
O=C(N/N=C/c1ccc(O)cc1O)C1CC1	33.4
O=C(N/N=C/c1ccc(-c2cccc([N+](=O)[O-])c2)o1)c1ccccc1O	2.92
CCCCn1c(N)c(N(CC(C)C)C(=O)C2CCN(S(=O)(=O)c3ccc(Cl)cc3)CC2)c(=O)[nH]c1=O	11.5
O=C(NCC1CCCCC1)c1cccnc1	11.1
O=C(NCCO)C(=O)Nc1cc2c3c(c1)CC(=O)N3CCC2	7.7
CCCC(=O)Nc1cc2c3c(c1)CC(=O)N3CCC2	8.54
Nc1ccc(Nc2ccccc2)c(Cl)c1	19.8
Cc1ccc(Nc2ccc(N)cc2S(=O)(=O)O)cc1	21.6
Cc1cc(C)cc(Nc2ccc(C(=O)O)cc2N)c1	23.9

SMILES	inhibition [%]
Cc1ccc(Nc2ccc(C(=O)O)cc2N)cc1	-4.88
CC(=O)c1c(NCCc2ccccc2)cc(C)oc1=O	-0.81
CCC(OC(=O)c1cccs1)C(=O)NCc1ccco1 (centres undefined)	8.42
Cc1c(Cl)cccc1NC(=O)NC1CCCCC1	2.26
CCc1cccc2c(C(=O)CSc3nncn3-c3ccccc3OC)c[nH]c12	2.74
COc1cccc(-n2cc(C(=O)NCCCOC(C)C)c3ccccc3c2=O)c1	11.2
O=C(/C=C/c1ccc(O)c(O)c1)OC(Cc1ccc(O)c(O)c1)C(=O)O (centres undefined)	4.28
O=C(/C=C/c1ccc(O)c(O)c1)OCCc1ccccc1	37.9
CN(CCCNS(=O)(=O)c1cccc2cccnc12)Cc1ccccc1	-0.29
O=C(Cn1c(=O)n(Cc2ccco2)c(=O)c2c3c(sc21)CCCCC3)c1ccccc1	49.4
O=C(Cn1c(=O)n(Cc2ccco2)c(=O)c2c3c(sc21)CCCCC3)Nc1ccccc1	51.6
CN1C(=O)C(CC(=O)NC2CCCCC2)N(C)C1=O (centres undefined)	-7.63
Cc1cccc(N=Cc2c(O)cc(C)oc2=O)c1	7.74
CCOc1ccc(N=Cc2c(O)cc(C)oc2=O)cc1	18.6
NC(=O)CN1CCN(S(=O)(=O)c2ccc(Cl)cc2)CC1	4.21
COc1ccc(C2CC(=O)C=C(O)C2)cc1 (centres undefined)	6.5
COc1ccc(C(C2C(=O)CC(C)(C)CC2=O)C2C(=O)CC(C)(C)CC2=O)cc1	25.9
CC(=O)N(Cc1cccc(Br)c1)c1ccc(N2CCOCC2)c(Cl)c1	9.14
Cn1c(COc2ccc3ccccc3c2)nnc1SCC(N)=O	-1.72
Cc1cccc(N=c2oc3cc(O)ccc3cc2C(N)=O)c1	22.6
NC(=O)c1cc2ccc(O)cc2oc1=Nc1ccccc1	36.3
CN(C)/C=N/c1c(C#N)cnn1-c1ccccc1	9.99

SMILES	inhibition [%]
CN(CC(=O)Nc1ccc(Cl)c(C(F)(F)F)c1)C(=O)C1CCC1	17.7
Cc1ccsc1/C=N/N=C/c1sccc1C	-8.78
Cc1ccc(N=Cc2sccc2C)cc1C	3.36
Cn1c(N)c(S(=O)(=O)N2CCCC2)c(=O)n(C)c1=O	8.94
CCOc1ccccc1NC(=O)C1CCN(c2ccc(S(=O)(=O)N3CCCC3)cc2)CC1	5.71
NC(=O)c1cc2cc(Br)ccc2oc1=NCc1ccccc1	-0.91
CC(=NCc1ccccc1)C1=C(O)COC1=O	5.76
O=C(CCSc1ccc(Cl)cc1)N1CCN(c2ncccn2)CC1	0.35
CCn1cc(CN2CCC(C(=O)Nc3ccc(Oc4ccccc4F)cc3)CC2)c(C)n1	10.4
COc1ccc2c(COC(=O)CCS(=O)(=O)c3ccc(C)cc3)cc(=O)oc2c1	6.52
CCCC(=O)Oc1ccc2c(C)cc(=O)oc2c1	18.6
COc1cc(C(C)=O)ccc1OCC(O)CN1CCN(c2c(C)cccc2C)CC1 (centres undefined)	-5.73
OCCOc1ccc(C2=NCCO2)cc1	-2.82
CCN1CCN(CC(=O)Nc2ccc3c(c2)OCO3)C(=O)C1=O	3.32
CCN(CC)c1ccc(Nc2cc3n(c(=O)n2)CCc2cc(OC)c(OC)cc2-3)cc1	31.5
COc1ccc(Nc2cc3n(c(=O)n2)CCc2cc(OC)c(OC)cc2-3)cc1	10.4
CCOc1ccc(N2C(=O)/C(=C/c3ccccn3)SC2=S)cc1	9.29
COc1ccc(N2CCN(C(=O)CCc3ccc(S(=O)(=O)NC(C)C)cc3)CC2)cc1	11.6
CC(C)CC(=O)Nc1ccnn1C1CCN(C(=O)c2ccc(F)cc2Cl)CC1	0.42
O=C(NNC(=O)c1ccco1)c1ccc(NS(=O)(=O)c2cccs2)cc1	9.88
